RXFP1 antag: RXFP1 (human) relaxin receptor antagonism. Q9HBX9. HEK293-RXFP1, relaxin-stimulated cAMP HTRF, 30 min; stronger effect = lower value. activity change, negative = inhibition, % at 57.5 µM. 350,000 tested, 0.59% active;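 active = activity change of -60% or lower, but not beyond a set lower limit; inconclusive = change between -60% and -40%, or beyond the set limit; inactive = change above -40%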
RXFP1 agonist: agonists of human relaxin receptor RXFP1 | Q9HBX9 | HEK293T-RXFP1 cAMP TR-FRET, 30 min; response scale: percent of porcine relaxin response, buffer zero | Potency, µM (doses to about 57.5 µM), inactives show at the top dose activation, most hits filed as activators | 370,000 tested, 0.3% active; active = well fitted activation curve with a large enough effect; inconclusive = small, poorly fitted or top-dose-only effect; note: potency is the fitted concentration of half-maximal effect; nearly all actives have a fitted effect of over 60% in size
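HEK293 cells stably expressing RXFP1, treated 30 min at 37C with compounds plus PDE4 inhibitor Ro 20174; cAMP measured by HTRF TR-FRET. Normalized to buffer and 29 nM porcine relaxin; EC50 by Hill fit.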
hERG WT inh: blocks the wildtype human KCNH2 potassium channel. 340,000 tested, 0.37% active. activity change, % at 1.84 µM. Q12809. U2OS, BacMam KCNH2, thallium flux FluxOr; stronger effect = lower value;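 active = maximum activity change below -70%; inconclusive = maximum activity change between -70% and -50%; inactive = maximum activity change above -50%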
Target sequence (Q12809 whole entry, looked up): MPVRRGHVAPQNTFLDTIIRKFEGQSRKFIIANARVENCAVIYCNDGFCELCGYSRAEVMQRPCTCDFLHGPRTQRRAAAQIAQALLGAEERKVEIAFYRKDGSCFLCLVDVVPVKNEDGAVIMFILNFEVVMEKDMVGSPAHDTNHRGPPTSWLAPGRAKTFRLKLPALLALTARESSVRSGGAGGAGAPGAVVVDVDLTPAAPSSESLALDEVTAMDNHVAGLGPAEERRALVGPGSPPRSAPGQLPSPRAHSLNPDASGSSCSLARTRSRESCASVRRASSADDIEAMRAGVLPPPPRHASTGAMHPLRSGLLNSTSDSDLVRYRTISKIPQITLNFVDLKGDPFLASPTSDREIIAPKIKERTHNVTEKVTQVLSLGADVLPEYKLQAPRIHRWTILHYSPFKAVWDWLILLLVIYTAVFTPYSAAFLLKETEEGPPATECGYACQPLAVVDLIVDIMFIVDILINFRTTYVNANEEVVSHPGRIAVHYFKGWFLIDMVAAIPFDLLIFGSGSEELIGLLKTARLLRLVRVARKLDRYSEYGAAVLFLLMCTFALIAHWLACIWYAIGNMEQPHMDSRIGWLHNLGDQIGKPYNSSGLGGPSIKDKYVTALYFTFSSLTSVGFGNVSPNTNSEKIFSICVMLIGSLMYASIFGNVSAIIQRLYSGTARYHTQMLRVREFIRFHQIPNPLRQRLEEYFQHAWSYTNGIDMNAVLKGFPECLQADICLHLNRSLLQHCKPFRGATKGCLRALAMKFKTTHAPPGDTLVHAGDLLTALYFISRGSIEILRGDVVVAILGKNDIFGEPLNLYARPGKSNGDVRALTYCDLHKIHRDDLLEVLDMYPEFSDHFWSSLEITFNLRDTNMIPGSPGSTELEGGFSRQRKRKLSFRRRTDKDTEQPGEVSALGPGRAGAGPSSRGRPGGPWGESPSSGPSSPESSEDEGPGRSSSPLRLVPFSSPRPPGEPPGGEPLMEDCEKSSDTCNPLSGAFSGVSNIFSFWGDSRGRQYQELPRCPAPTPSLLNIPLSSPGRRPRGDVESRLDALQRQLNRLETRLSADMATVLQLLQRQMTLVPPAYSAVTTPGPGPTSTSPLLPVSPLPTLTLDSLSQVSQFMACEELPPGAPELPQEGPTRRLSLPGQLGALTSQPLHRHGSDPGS
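U2OS cells transduced with wild-type KCNH2 virus are loaded with FluxOr dye for 45 min, and thallium flux is measured in kinetic reads before and after stimulation buffer. Rate constants are normalized to DMSO controls.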
KCNH2 3.1 block: KCNH2 3.1 (human) potassium channel inhibition; U2OS KCNH2 3.1, thallium flux FluxOr; stronger effect = lower value; activity change, % (tested at about 1.8 µM); 340,000 tested, 0.95% active; AID 720553;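 active = maximum activity change below -70%; inconclusive = maximum activity change from -70% to -50%; inactive = maximum activity change above -50%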;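 note: thallium influx rate constant from kinetic fluorescence after stimulation buffer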
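U2OS cells transduced with KCNH2 3.1 mutant virus (1.77 x 10^8 /mL, 4 h), plated overnight at 37 C, loaded 45 min with FluxOr dye plus Red40 quencher. Thallium flux rate constant from kinetic reads after stimulation buffer, normalised to controls.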
Akt phos inh: inhibitors of Akt phosphorylation | Neuro2A IGF-stimulated pAkt S473 HTRF, 20 min; stronger effect = lower value | activity change, % for hits at 50 µM | 360,000 tested, 0.32% active; in the data active = activity change below about -80%; inconclusive = mostly about -51% to -80%
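Single-point screen (50 µM final compound) in Neuro2A cells stimulated 20 min with 6 nM IGF at 37 deg C. After lysis, Ser473-phosphorylated Akt read by HTRF (ex 330 nm, em 615/665 nm) as the 665/615 ratio.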
* = called active by the depositor; i = inactive; ? = inconclusive; · = no result shown; ! = not active in a repeat. Sampled rows, rich in hits. Any-hit rate of the full collection: about 1.7%. % is set by controls: 0 for no effect and ±100 for the full control effect.

SMILES	RXFP1 antag	RXFP1 agonist	hERG WT inh	KCNH2 3.1 block	Akt phos inh
Cc1cc(C)c(S(=O)(=O)Nc2cc(SCC(=O)O)c(O)c3ccccc23)cc1C	1.9	1.0%	-5.6	-4.7	i
COc1ccc(-c2csc3nc(C)nc(N4CCN(C(C)=O)CC4)c23)cc1OC	-12.4	2.9%	13.6	1.3	i
CCc1ccc(OCC(=O)Nc2ccc(N3CCN(C(=O)c4ccccc4)CC3)cc2)cc1	-3.7	-1.4%	31.8	-10.5	i
Cc1ccc2c(c1C)NC(=O)C21N2CCCC2C(C(=O)c2ccc3ccccc3c2)C12C(=O)Nc1ccccc12 (stereo not drawn)	-8.6	4.9%	-5.0	-86.5*	i
Cn1cc(-c2nnnn2-c2ccc(Cl)cc2)c(C(F)(F)F)n1	1.5	-0.2%	11.9	1.3	i
O=c1cc(-c2cccc(F)c2)[nH]c2ccccc12	·	2.3%	2.3	-70.7*	i
Cc1onc(-c2ccccc2)c1C(=O)Nc1ccc(NC(=O)c2c(-c3ccccc3)noc2C)cc1	-4.3	·	-6.8	-24.5	i
COc1ccc(CN2C(=O)c3cccnc3C2=O)cc1S(=O)(=O)NC1CCCCC1C (stereo not drawn)	7.8	25.1µM*	-1.6	-7.1	·
CCCCN(CCCC)/C(N)=N/c1nc(C)cc(C)n1	9.5	-0.9%	17.5	-10.1	i
CCc1cc(C(=O)COc2ccc(F)cc2)c(O)cc1O	2.9	-0.9%	·	5.8	i
Cc1noc(C)c1-c1ccc(C(=O)NCc2ccccc2)c2occc12	·	·	·	·	i
C=C(C)Cn1c(CCn2c3ccccc3c3ccccc32)n[nH]c1=S	-65.1*	-0.5%	9.0	4.9	i
Cc1ccc(C)c2nc(SCC(=O)NCc3cccs3)c(C#N)cc12	-4.3	?	-3.4	-0.1	i
Nc1c(C(=O)Nc2ccccc2)sc2nc(N3CCOCC3)c3c(c12)CCCC3	7.7	·	-3.5	10.4	i
COc1cccc(CNc2ccc3[nH]c(=O)[nH]c3c2)c1OCc1ccccc1Cl	-74.8*	-1.2%	-8.9	-3.6	i
O=[N+]([O-])c1c(Nc2ccccc2O)cc(Cl)c2nonc12	-75.1*	-2.3%	0.1	2.2	i
CC1CN(CC(O)COC(c2ccc(Cl)cc2)c2ccc(Cl)cc2)CC(C)O1 (stereo not drawn)	?	0.0%	?	-76.4*	i
N#Cc1ccccc1Cn1cc(/C=C/[N+](=O)[O-])c2ccccc21	-65.0*	0.7%	-2.5	-1.0	i
Fc1c(F)c(F)c(CSc2nc3ccccc3[nH]2)c(F)c1F	-13.0	3.5%	4.0	-12.2	i
COc1ccc(CN2C(=O)c3cccnc3C2=O)cc1S(=O)(=O)N1CCCC(C)C1 (stereo not drawn)	14.4	7.94µM*	-10.4	14.7	i
CCc1ccc(CNC(=O)c2ccc(NC(=O)N3CCCCc4ccccc43)cc2)cc1	·	2.0%	·	·	·
COC(=O)c1cnn(-c2nc(OC)cc(OC)n2)c1C	·	1.0%	2.2	5.2	i
CCCCNC(=O)C(C#N)c1nc2ccccc2nc1N1CCN(Cc2ccc3c(c2)OCO3)CC1 (stereo not drawn)	0.9	·	-15.7	-16.8	i
Cc1ccc(C(=O)O)cc1NC(=O)C1=CSCCO1	-110.2*	0.1%	-6.3	0.4	·
O=C(CCN1CCN(C(c2ccccc2)c2ccccc2)CC1)N/N=C/c1ccc(O)cc1	-6.9	-0.5%	0.2	-79.5*	i
SMILES	RXFP1 antag	RXFP1 agonist	hERG WT inh	KCNH2 3.1 block	Akt phos inh
CC(C)(C)c1ccc(-c2nc(SCC(=O)Nc3ccccc3F)n3[nH]c(=O)cc3n2)cc1	-63.8*	2.5%	·	·	·
Cc1ccc(CN(C)C(=O)c2cc(Br)c(Br)s2)o1	11.6	2.1%	10.9	7.3	i
CCOC(=O)c1cccc(NC(=O)CSc2ncc3c(n2)-c2ccc(Cl)cc2N(Cc2ccccc2)S3(=O)=O)c1	·	31.6µM*	·	·	·
COc1cccc(N2CCN(C(=O)CCCCCNc3nc(=S)[nH]c4ccccc34)CC2)c1	-89.8*	4.1%	6.8	-18.6	i
COC(=O)CN(c1c(C)cccc1C)S(C)(=O)=O	-3.7	1.0%	7.3	-3.0	i
COc1ccccc1CNC(=O)CSc1ncc2c(n1)-c1ccccc1N(Cc1ccc(C)cc1)S2(=O)=O	·	14.0%	·	·	·
CCOc1ccccc1NC(=O)CC1(CC(=O)N2CCOCC2)CCCC1	2.5	1.0%	-5.8	5.3	i
C=CCN(C(=O)CSc1nc2ccsc2c(=O)n1Cc1ccc(C(=O)O)cc1)c1ccccc1	3.9	·	-254.4*	11.1	i
O=C(Nc1ccn(CCCN2CCN(Cc3ccc(F)cc3)CC2)c(=O)n1)OCc1ccccc1	8.4	·	6.6	-27.0	i
O=C(CCCCCNc1nc(=S)[nH]c2ccccc12)N1CCN(c2ccccn2)CC1	·	5.5%	·	·	·
O=C(COC(=O)c1cc(NS(=O)(=O)c2cccs2)ccc1O)Nc1cc(Cl)ccc1Cl	?	1.9%	-14.8	-0.6	i
CCOC(=O)CSc1nc(C(C)C)nc2sc(C)c(C)c12	-60.5*	0.1%	-11.7	-14.9	i
COC(=O)/C(=C\C(=O)c1ccc([N+](=O)[O-])cc1)Nc1ccc(OC)cc1	-21.9	-0.2%	-5.7	-77.2*	i
CSc1ccc(CN2CCC(CO)(CCOc3ccccc3)CC2)cc1	-10.8	-1.1%	-109.8*	-100.2*	i
Cc1nn(CCCC(=O)NCc2cccc(F)c2)c(=O)c2nn(-c3ccccc3)c(C)c12	-28.6	4.2%	·	·	·
COc1cc2nc(SCC(=O)Nc3ccc(F)cc3)n3nc(CCn4c(C)nc5ccccc54)nc3c2cc1OC	·	6.8%	·	·	·
CCCCN(CC)CCNC(=O)c1cc2c(-c3ccc(Cl)cc3)nn(C)c2s1	-103.8*!	3.5%	3.8	-7.0	i
O=[N+]([O-])c1ccc(COc2ncnc3ccccc23)cc1	1.4	3.9%	-162.8*	-192.3*	i
O=[N+]([O-])c1ccc(C(O)CN2CCN(Cc3ccccc3)CC2)cc1 (stereo not drawn)	-4.7	0.5%	-16.2	-70.4*	i
O=C(Nc1ccc(N2CCCCC2)cc1)c1ccc(F)cc1F	2.8	-0.2%	-4.3	-30.6	i
CCCCCn1c(SCCc2ccccc2)nc2c1c(=O)[nH]c(=O)n2C	-1.0	3.1%	8.0	-11.1	-112.3%*

Assay outcomes (PubChem)
